# Inconclusive results are not listed. Where a call stands in place of a potency, no number is given. The source made the active and inactive calls. The call rests on the fitted dose curve; in most records, active means well fitted curve in the direction sought with a large enough effect; inconclusive means small, poorly fitted or top-dose-only effect, or another doubt; inactive means no such curve, though single readings can be large; an effect the other way counts as inactive or inconclusive.
# What was measured:
# [1] = qHTS to identify inhibitors of the type 1 interferon - major histocompatibility complex class I in skeletal muscle: primary screen against the NCATS Pharmaceutical Collection (AID 1347407);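 further: luminescence of HiBiT knocked into endogenous HLA-B as interferon-induced MHC class I level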; further: potency means the concentration at half of the fitted maximal effect
# Outline: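 Immortalized human myoblasts (C25cl48) with HiBiT knocked into endogenous HLA-B*08:01 were stimulated with 4.0 ng/ml IFN-beta and treated with compounds ([…] top 46 uM) for 24 hrs at 37 C. HiBiT lytic luminescence read.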
# [2] = biological target: Protein phosphatase 1D (Homo sapiens) (UniProt O15297); experiment: RapidFire Mass Spectrometry qHTS Assay for Modulators of WT P53-Induced Phosphatase 1 (WIP1) (AID 1347424); further: series mostly up to about 63 µM
# Sequence of Protein phosphatase 1D (Homo sapiens) (O15297 whole entry, looked up): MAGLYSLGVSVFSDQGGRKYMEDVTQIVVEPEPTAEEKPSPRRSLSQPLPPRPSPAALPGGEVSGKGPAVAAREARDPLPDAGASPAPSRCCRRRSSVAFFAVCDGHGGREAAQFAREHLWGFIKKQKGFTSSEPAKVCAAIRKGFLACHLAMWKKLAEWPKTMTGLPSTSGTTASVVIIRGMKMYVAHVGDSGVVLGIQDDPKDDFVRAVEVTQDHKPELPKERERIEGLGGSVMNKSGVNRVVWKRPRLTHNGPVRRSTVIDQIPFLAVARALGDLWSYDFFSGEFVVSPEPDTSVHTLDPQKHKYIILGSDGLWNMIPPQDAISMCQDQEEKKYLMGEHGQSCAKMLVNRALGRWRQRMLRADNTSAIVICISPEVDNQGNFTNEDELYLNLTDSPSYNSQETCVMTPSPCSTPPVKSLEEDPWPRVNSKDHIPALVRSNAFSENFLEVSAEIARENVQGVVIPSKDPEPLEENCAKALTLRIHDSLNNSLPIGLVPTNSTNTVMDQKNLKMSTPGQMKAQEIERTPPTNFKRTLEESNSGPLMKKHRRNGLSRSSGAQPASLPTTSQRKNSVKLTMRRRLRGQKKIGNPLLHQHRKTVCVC
# Outline: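 RapidFire MS readout of dephosphorylated VEPPL-S-QETFS product, with 1 uM isotope-labelled peptide standard. Reaction: 10 nM WIP1, 2 uM phosphopeptide substrate, 5 min, room temperature, after 1 h compound preincubation; stopped with 0.5% formic acid.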
# [3] = biological target: Protein phosphatase 1D (Homo sapiens) (UniProt O15297); experiment: Rhodamine-PBP qHTS Assay for Modulators of WT P53-Induced Phosphatase 1 (WIP1) (AID 1347425)
# Outline: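 5 nM WIP1 + 10 uM Rh-PBP, 50 mM Tris pH 7.5, 30 mM MgCl2, 1 mM TCEP, 0.1 mM EGTA, BSA; cpds pinned, 1 hr RT; + 10 uM phosphopeptide; fluorescence 1-min reads x 11 min; delta = f1 - f0.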
# [4] = Primary qHTS for inhibitors of La Crosse Virus (LACV) - induced cell death in SH-SY5Y cells (AID 1508616); further: potency means the concentration at half of the fitted maximal effect
# Outline: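 SH-SY5Y, 6000 cells/well; cpd via pin tool in DMSO; LACV 0.01 MOI; 6 d 37C 5% CO2; ATPLite, 5 min RT; luminescence normalized to ±virus DMSO controls.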
# [5] = biological target: Calcium and integrin-binding protein 1 (Homo sapiens) (UniProt Q99828); experiment: Primary qHTS for Identification of Calcium Integrin Binding Protein 1 (CIB1) Competitor (AID 1508620);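 further: GST tagged CIB1 binding a fluorescein labelled alphaIIb integrin peptide tracer; top concentration of the series differs between compounds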
# Sequence of Calcium and integrin-binding protein 1 (Homo sapiens) (Q99828 whole entry, looked up): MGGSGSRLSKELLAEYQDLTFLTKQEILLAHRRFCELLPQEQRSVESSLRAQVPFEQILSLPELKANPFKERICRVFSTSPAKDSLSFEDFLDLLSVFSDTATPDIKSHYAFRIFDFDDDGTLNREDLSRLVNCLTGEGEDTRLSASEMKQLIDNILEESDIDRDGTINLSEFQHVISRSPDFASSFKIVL
# Outline: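 Fluorescence polarization competition: GST-tagged CIB1 (1 uM final) preincubated with compound 15 min at room temperature, then FITC-labelled alphaIIb peptide (100 nM final) added. After 15 min at room temperature, polarization read at Ex 480/Em 540.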
# [6] = qHTS to identify inhibitors of the type 1 interferon - major histocompatibility complex class I in skeletal muscle: primary screen against the NCATS Mechanism Interrogation Plate v5.0 (MIPE) Libary (AID 1347411); further: nearly all actives have a fitted effect of over 65% in size; further: potency means the concentration at half of the fitted maximal effect
# Outline: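 Seed engineered human myoblasts (HLA-B HiBit) in medium without dexamethasone containing 4 ng/ml IFN-beta; after 1 hr add compound titrations (top 46 uM final). Incubate 24 hrs at 37 C, lyse 10 min with HiBiT reagent, read luminescence.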
# [7] = qHTS to identify inhibitors of the type 1 interferon - major histocompatibility complex class I in skeletal muscle: primary screen against the NCATS LOPAC collection (AID 1347405);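 further: lytic HiBiT luminescence reporting HLA-B protein level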
# Outline: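 First, engineered myoblasts carrying HLA-B-HiBiT were seeded in medium lacking dexamethasone with 4 ng/ml IFN-beta. After 1 hr, compounds were pinned in (top 46 uM final, 7 points). After 24 hrs at 37 C, luminescence was measured following 10 min lysis.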
# [8] = qHTS for inhibitors of adenylyl cyclases using a fission yeast platform: a pilot screen against the NCATS LOPAC library (AID 1347410)
# Outline: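 S. pombe CHP2027 (AC9-GNAS-PDE4D2) carrying PKA-repressed fbp1-GFP, incubated 18 h at 30C in EMM with LOPAC compounds at up to 57 uM. GFP gain-of-signal read by laser scanning cytometry; DMSO negative control.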
# [9] = Validation qHTS assay for inhibitors of Activation Induced Cytidine Deaminase (AID): UDG Counterscreen signal (AID 1347427)
# Outline: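 Fluorescence at 560 nm excitation, 665 nm emission reports UDG signal after 250 mM NaOH (2x) addition and 30 min. Enzymes (AID 1 uM, UDG 2 U/mL, at 4/3x) preincubated 10 min with compound, then 4 h with 4x 250 nM DJC20/DJC23 substrate at room temperature.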
# [10] = biological target: Single-stranded DNA cytosine deaminase (Homo sapiens) (UniProt Q9GZX7); experiment: Validation qHTS assay for inhibitors of Activation Induced Cytidine Deaminase (AID): AID signal (AID 1347429)
# Sequence of Single-stranded DNA cytosine deaminase (Homo sapiens) (Q9GZX7 whole entry, looked up): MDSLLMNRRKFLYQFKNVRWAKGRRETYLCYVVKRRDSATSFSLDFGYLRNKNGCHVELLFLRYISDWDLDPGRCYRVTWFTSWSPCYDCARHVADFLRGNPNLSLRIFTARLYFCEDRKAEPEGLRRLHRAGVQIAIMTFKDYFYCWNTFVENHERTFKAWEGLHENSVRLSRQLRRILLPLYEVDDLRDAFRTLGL
# Outline: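 Steps: dispense AID with UDG; pin-transfer compound up to 114 uM final; add DJC20/DJC23 substrate and hold 4 hr at room temperature; add NaOH, hold 30 min; read FRET signal (540/590 nm).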
# [11] = biological target: Calcium and integrin-binding protein 1 (Homo sapiens) (UniProt Q99828); experiment: Validation qHTS for Identification of Calcium Integrin Binding protein 1 (CIB1) Competitor (AID 1508618)
# Outline: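 Displacement of FITC-alphaIIb peptide (100 nM) from CIB1-GST (1 uM) is monitored by polarization in quantitative HTS format; buffer carries 5 mM CaCl2 and 125 mM NaCl at pH 7.4, incubations are at room temperature.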
# [12] = Counterscreen qHTS for small molecule stabilizers of the endoplasmic reticulum resident proteome: GLuc-NoTag assay (AID 1508627); further: series mostly up to about 76 µM
# Outline: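 Counterscreen line: SH-SY5Y-GLuc-NoTag. Seed, 5 h; compound, 19 h; thapsigargin 100 nM, 4 h; 37C/5% CO2. Readout: secreted GLuc luminescence, coelenterazine 0.07x final, no lysis.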
# [13] = Confirmatory qHTS for small molecule stabilizers of the endoplasmic reticulum resident proteome: Secreted ER Calcium Modulated Protein (SERCaMP) assay (AID 1508628); further: series mostly up to about 76 µM; nearly all actives have a fitted effect of over 40% in size
# Outline: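 Reporter secretion upon ER calcium depletion (100 nM thapsigargin, 4 h, 37C) is measured as medium luminescence with coelenterazine, after 16 h compound pretreatment of SH-SY5Y-GLuc-SERCaMP cells; primary at three concentrations up to 38.3 uM, follow-up at 11 (up to 76.6 uM).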
smiles,measurement,setting,value
COc1cc([C@@H]2c3cc4c(cc3[C@H](O)[C@H]3COC(=O)[C@H]23)OCO4)cc(OC)c1OC,Potency,[1],inactive
same,outcome,[2],inactive
same,outcome,[3],inactive
same,Potency,[4],inactive
same,outcome,[5],inactive
CN(Cc1cc(Br)cc(Br)c1N)C1CCCCC1,Potency,[1],inactive
same,Potency,[6],inactive
same,outcome,[2],inactive
same,outcome,[3],inactive
same,Potency,[4],inactive
same,outcome,[5],inactive
Cn1nnc2c(C(N)=O)ncn2c1=O,Potency,[1],inactive
same,Potency,[6],inactive
same,outcome,[3],inactive
same,Potency,[4],inactive
same,outcome,[5],inactive
CCOCC(O)COc1ccc(NC(=O)CC[S+](C)C)cc1 (stereo unspecified),Potency,[1],inactive
same,Potency,[6],inactive
same,outcome,[2],inactive
same,outcome,[3],inactive
same,Potency,[4],inactive
CC(C)C[C@H](NC(=O)[C@H](CCc1ccccc1)NC(=O)CN1CCOCC1)C(=O)N[C@@H](Cc1ccccc1)C(=O)N[C@@H](CC(C)C)C(=O)[C@@]1(C)CO1,Potency,[1],93.8 nM (active)
same,Potency,[6],26.2 nM (active)
same,outcome,[3],inactive
same,Potency,[4],355 nM (active)
same,outcome,[5],inactive
NCCCC(O)(P(=O)(O)O)P(=O)(O)O,Potency,[1],inactive
same,Potency,[6],inactive
same,outcome,[2],inactive
same,outcome,[3],inactive
same,Potency,[4],inactive
same,outcome,[5],inactive
NC(=O)c1ccc2[nH]ccc2c1,outcome,[7],inactive
same,outcome,[8],inactive
same,outcome,[9],inactive
same,outcome,[10],inactive
same,Potency,[4],inactive
same,outcome,[11],inactive
CCCCCCNC(=O)n1cc(F)c(=O)[nH]c1=O,Potency,[1],inactive
same,Potency,[6],inactive
same,outcome,[2],inactive
same,outcome,[3],inactive
same,Potency,[4],inactive
Nc1nc(N)nc(-c2cc(Cl)ccc2Cl)n1,Potency,[1],inactive
same,Potency,[6],inactive
same,outcome,[2],inactive
same,outcome,[3],inactive
same,Potency,[4],inactive
same,outcome,[5],inactive
Nc1ccc(S(=O)(=O)Nc2ccccn2)cc1,Potency,[1],inactive
same,outcome,[2],inactive
same,outcome,[3],inactive
same,Potency,[4],inactive
CC(C)(C#N)c1cc(Cn2cncn2)cc(C(C)(C)C#N)c1,Potency,[1],inactive
same,Potency,[6],inactive
same,outcome,[3],inactive
same,Potency,[4],inactive
same,outcome,[5],inactive
S=P(N1CC1)(N1CC1)N1CC1,Potency,[1],inactive
same,Potency,[6],inactive
same,outcome,[2],inactive
same,Potency,[4],inactive
same,outcome,[5],inactive
same,outcome,[12],inactive
same,Potency,[13],inactive
Oc1c(Cl)cc(Cl)c2cccnc12,Potency,[1],inactive
same,Potency,[6],23400 nM (active)
same,outcome,[2],inactive
same,outcome,[3],inactive
same,outcome,[5],inactive
same,outcome,[12],inactive
CNS(=O)(=O)Cc1ccc2[nH]cc(CCN(C)C)c2c1,Potency,[1],inactive
same,outcome,[2],inactive
same,outcome,[3],inactive
same,Potency,[4],inactive
same,outcome,[5],inactive
CCC(C)(C)c1ccc(CC(C)CN2C[C@@H](C)O[C@@H](C)C2)cc1 (stereo partly specified),Potency,[1],inactive
same,outcome,[2],inactive
same,outcome,[3],inactive
same,Potency,[4],inactive
NC(=O)c1cccnc1,Potency,[6],inactive
same,outcome,[2],inactive
same,outcome,[3],inactive
same,Potency,[4],inactive
same,outcome,[5],inactive
Nc1[nH]c(=O)ncc1F,Potency,[6],inactive
same,outcome,[2],inactive
same,outcome,[3],inactive
same,Potency,[4],inactive
same,outcome,[5],inactive
CCc1cc(C(N)=S)ccn1,Potency,[1],inactive
same,outcome,[3],inactive
same,Potency,[4],inactive
same,outcome,[5],inactive
OC(Cn1cncn1)(Cn1cncn1)c1ccc(F)cc1F,Potency,[1],inactive
same,outcome,[3],inactive
same,Potency,[4],inactive
same,outcome,[5],inactive
C[C@@H]1CN(c2c(F)c(N)c3c(=O)c(C(=O)O)cn(C4CC4)c3c2F)C[C@H](C)N1,Potency,[6],inactive
same,outcome,[3],inactive
same,Potency,[4],inactive
same,outcome,[5],inactive
CN(C)CCc1c[nH]c2ccc(CS(=O)(=O)N3CCCC3)cc12,Potency,[1],inactive
same,outcome,[2],inactive
same,outcome,[3],inactive
same,Potency,[4],inactive
same,outcome,[5],inactive
CCOc1cc(N)c(Cl)cc1C(=O)NCC1CN(Cc2ccc(F)cc2)CCO1 (stereo unspecified),Potency,[1],inactive
same,outcome,[3],inactive
same,Potency,[4],inactive
same,outcome,[5],inactive
same,outcome,[12],inactive
same,Potency,[13],inactive
Cc1nnc(NS(=O)(=O)c2ccc(N)cc2)s1,Potency,[1],inactive
same,outcome,[2],inactive
same,outcome,[3],inactive
same,Potency,[4],inactive
same,outcome,[5],inactive
Cc1ccc(S(=O)(=O)N[C@@H](Cc2ccccc2)C(=O)CCl)cc1,outcome,[8],inactive
same,outcome,[9],inactive
same,outcome,[10],inactive

# — PubChem BioAssay (NCATS)
